Test results from PubChem BioAssay (NCATS).
Records with an inconclusive call do not appear. Where a call stands in place of a potency, no number is given. Values without a mark were called inactive. Calls of active or inactive are those of the source. Calls come from the whole dose curve; as a rule, active = well fitted curve in the direction sought with a large enough effect; inconclusive = small, poorly fitted or top-dose-only effect, or another doubt; inactive = no such curve, though single readings can be large; an effect the other way counts as inactive or inconclusive. Residues, ends and D or L forms follow the SMILES beside them. *: point of attachment. Cbz = O=C(OCc1ccccc1)*

Assays:
[1] = tested on: Zika virus NS2B-NS3 protease; assay: Primary screen GU AMC qHTS for Zika virus inhibitors (AID 1347154); note: nearly all actives have a fitted effect of over 70% in size; note: potency is the fitted concentration of half-maximal effect
In short: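 Unlinked Zika NS2B hydrophilic domain–NS3 protease complex at 25 nM in 10 mM Tris-HCl pH 8.0, 0.01% Tween 20, with an AMC peptide substrate. Fluorescence change (340/450 nm) over 15 min at room temperature, normalized to controls, fitted to 4-parameter Hill.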

[2] = biological target: Lysine-specific demethylase 5B (Homo sapiens) (UniProt Q9UGL1); assay: Optimization screen for KDM5B Histone Demethylases FDH coupled qHTS against the LOPAC library (AID 1347166); details: KDM5B demethylation, FDH-coupled NADH fluorescence (FDH is formaldehyde dehydrogenase); at 57.5 µM (top of the series)
In short: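 KDM5BDeltaAP (200nM final) in 50mM HEPES pH 7.5, 0.01% Tween-20 was preincubated with compound for 10 min at room temperature. A substrate mix of 12.5uM H3K4Me3, 25uM a-ketoglutarate, ascorbate, Fe2+, NAD+ and formaldehyde dehydrogenase was then added. NADH fluorescence (340/450 nm) was read initially and after 30 min.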

[3] = tested on: Zika virus NS2B-NS3 protease (linked); assay: 384 well plate NINDS AMC confirmatory qHTS for Zika virus inhibitors (AID 1347163); note: nearly all actives have a fitted effect of over 50% in size; note: potency is the fitted concentration of half-maximal effect;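 for activity change, negative = inhibition: linked protease at 5 30 or 60 nM final depending on run; fluorescence of AMC released from Ac-VKTGKR-AMC peptide cleaved by the protease; top concentration of the series differs between compounds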
In short: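 Enzyme (5, 30 or 60 nM final) first met test compounds for ~15 min. The AMC-tagged peptide Ac-VKTGKR-AMC followed at 30 microM. Fluorescence was then recorded at 25 min and scaled against no-enzyme and no-inhibitor wells.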

[4] = tested on: Zika virus NS2B-NS3 protease (linked construct); assay: 384 well plate NINDS Rhodamine confirmatory qHTS for Zika virus inhibitors (AID 1347164); note: potency is the fitted concentration of half-maximal effect; nearly all actives have a fitted effect of over 65% in size
In short: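 Cleavage of Ac-LKRR-Rhodamine 110 (10 microM final) by linked protease (final 5, 30 or 60 nM) was followed as fluorescence at 485/538 nm after 25 min, room temperature, dark. Compounds preincubated ~15 min.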

[5] = Confirmatory screen NINDS Rhodamine qHTS for Zika virus inhibitors (AID 1347161); note: potency is the fitted concentration of half-maximal effect; nearly all actives have a fitted effect of over 60% in size
In short: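 Rhodamine110-peptide cleavage (1.5 µM substrate) by 25 nM linked NS2B-NS3 enzyme at pH 8.0 (Tris, Tween 20), after 15 min RT preincubation with compounds; 15-min fluorescence change normalized to controls and Hill-fitted.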

[6] = Vero cells viability qHTS for Zika virus inhibitors (AID 1347167); note: potency is the fitted concentration of half-maximal effect
In short: (§1)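 qHTS titration; 24-48 h compound exposure, 37 degrees C/5% CO2; DMEM, 4% FBS; CellTiter Glo ATP luminescence.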

[7] = HepG2 cells viability qHTS for Zika virus inhibitors (AID 1347168)
In short: as §1

[8] = Confirmatory screen GU Rhodamine qHTS for Zika virus inhibitors qHTS (AID 1347157); note: potency is the fitted concentration of half-maximal effect; nearly all actives have a fitted effect of over 70% in size
In short: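 Buffer 10 mM Tris-HCl pH 8.0, 0.01% Tween 20. Unlinked protease 25 nM; compound preincubation 15 min, RT, protected from light. Substrate Rhod110, 1.5 microM; ~15% conversion in 15 min.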

[9] = ZIKV-mCherry secondary qHTS for Zika virus inhibitors (AID 1347158); note: top concentration of the series differs between compounds
In short: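 Read-out is percent infection: mCherry-positive Vero cells (nuclear-proximal intensity >450 RFU, 3 SD above negative controls) counted by high-content imaging of Hoechst-stained, PFA-fixed wells after 48-72 h with ZIKV-mCherry at MOI 1 and compound.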

Chain of Lysine-specific demethylase 5B (Homo sapiens) (Q9UGL1 whole entry, looked up): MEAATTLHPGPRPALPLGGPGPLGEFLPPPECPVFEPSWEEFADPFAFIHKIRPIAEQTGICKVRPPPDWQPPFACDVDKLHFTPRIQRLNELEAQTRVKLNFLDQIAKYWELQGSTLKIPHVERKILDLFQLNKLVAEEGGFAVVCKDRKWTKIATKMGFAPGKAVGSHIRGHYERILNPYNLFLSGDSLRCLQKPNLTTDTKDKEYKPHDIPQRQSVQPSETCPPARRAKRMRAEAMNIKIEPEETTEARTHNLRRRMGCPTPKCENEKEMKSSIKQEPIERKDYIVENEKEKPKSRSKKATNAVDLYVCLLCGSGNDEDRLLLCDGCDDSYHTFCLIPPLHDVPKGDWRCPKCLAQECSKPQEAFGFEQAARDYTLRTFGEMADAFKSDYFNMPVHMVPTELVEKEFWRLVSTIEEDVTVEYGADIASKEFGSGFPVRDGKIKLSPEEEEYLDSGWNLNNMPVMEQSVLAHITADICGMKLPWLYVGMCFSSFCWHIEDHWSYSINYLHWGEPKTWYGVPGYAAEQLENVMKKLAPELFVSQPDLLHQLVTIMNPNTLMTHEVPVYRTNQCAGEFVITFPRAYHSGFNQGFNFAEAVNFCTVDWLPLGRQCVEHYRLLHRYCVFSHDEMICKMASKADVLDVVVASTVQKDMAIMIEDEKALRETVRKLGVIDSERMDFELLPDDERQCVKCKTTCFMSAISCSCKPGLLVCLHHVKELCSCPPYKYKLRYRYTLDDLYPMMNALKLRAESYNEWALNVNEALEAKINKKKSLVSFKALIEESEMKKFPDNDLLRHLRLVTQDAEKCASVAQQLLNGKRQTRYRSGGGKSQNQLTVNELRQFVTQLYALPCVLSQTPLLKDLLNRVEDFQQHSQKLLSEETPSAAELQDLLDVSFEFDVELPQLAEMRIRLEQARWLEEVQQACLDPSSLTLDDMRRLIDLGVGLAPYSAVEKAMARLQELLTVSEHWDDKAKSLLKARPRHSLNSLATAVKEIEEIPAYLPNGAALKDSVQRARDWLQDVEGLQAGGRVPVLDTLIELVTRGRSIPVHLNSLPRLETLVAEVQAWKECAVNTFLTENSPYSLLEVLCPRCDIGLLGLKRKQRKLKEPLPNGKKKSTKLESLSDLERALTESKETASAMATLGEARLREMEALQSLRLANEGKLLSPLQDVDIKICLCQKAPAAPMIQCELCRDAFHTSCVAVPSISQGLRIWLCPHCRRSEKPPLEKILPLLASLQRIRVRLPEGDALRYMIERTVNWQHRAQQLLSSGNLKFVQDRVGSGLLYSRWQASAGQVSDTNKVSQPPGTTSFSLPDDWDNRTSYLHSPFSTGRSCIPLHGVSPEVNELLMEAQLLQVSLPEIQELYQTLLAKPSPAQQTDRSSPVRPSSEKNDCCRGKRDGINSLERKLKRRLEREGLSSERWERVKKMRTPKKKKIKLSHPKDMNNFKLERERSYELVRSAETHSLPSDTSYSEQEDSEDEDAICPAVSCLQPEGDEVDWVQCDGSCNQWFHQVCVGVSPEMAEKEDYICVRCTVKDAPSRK

## NC[C@@H]1O[C@H](c2ccccc2)Cc2c1ccc(O)c2O
[1]
  Potency: inactive

## COc1ccccc1N1CCN(CCCCN2C(=O)c3ccccc3C2=O)CC1
[1]
  Potency: inactive
[2]
  activity, negative = inhibition: -4.4%

## O=C1Nc2ccc(I)cc2/C1=C/c1cc(Br)c(O)c(Br)c1
[1]
  Potency: inactive
[3]
  Potency: 89.1 µM (active)
[4]
  Potency: 2.51 µM (active)
[2]
  activity, negative = inhibition: -25%

## O=C(O)c1ccccc1Nc1cccc(OCc2ccc3ccccc3n2)c1
[1]
  Potency: inactive
[5]
  Potency: 3.49 µM (active)
[3]
  Potency: 158 µM (active)
[4]
  Potency: 63.1 µM (active)
[2]
  activity, negative = inhibition: -2.34%
[6]
  Potency: inactive
[7]
  outcome: inactive

## CCCCCCCC/C=C\CCCCCCCC(=O)NCCc1ccc(O)c(O)c1
[1]
  Potency: 16.8 µM (active)
[5]
  Potency: 19.6 µM (active)
[3]
  Potency: 1.12 µM (active)
[4]
  Potency: 3.16 µM (active)
[2]
  activity, negative = inhibition: -22.3%
[6]
  Potency: 8.27 µM (active)

## Cn1c(=O)c2[nH]c(C3CCCC3)nc2n(C)c1=O
[1]
  Potency: inactive

## COC(=O)[C@H](NC(=O)c1cc(-c2ccccc2)nc2ccccc12)c1ccccc1
[1]
  Potency: inactive

## S=C(S)N1CCCC1
[1]
  Potency: inactive

## CC(C)(C)c1cc(/C=C(\C#N)C(N)=S)cc(C(C)(C)C)c1O
[1]
  Potency: inactive
[2]
  activity, negative = inhibition: -26.1%

## CCCCCCN(CCCCCC)C(=O)Cc1c(-c2ccc(F)cc2)[nH]c2ccccc12
[1]
  Potency: inactive

## C=C1C(=O)O[C@@H]2[C@H]3O[C@]3(C)CCC=C(C)CC[C@@H]12
[1]
  Potency: inactive
[2]
  activity, negative = inhibition: -8.83%

## Nc1nc2c(cnn2CCc2ccccc2)c2nc(-c3ccco3)nn12
[1]
  Potency: inactive

## CNc1cc(NS(=O)(=O)c2ccc(N)cc2)nc(NC)n1
[1]
  Potency: inactive

## CCCCCC(O)CCCC(=O)O (stereo unspecified)
[1]
  Potency: inactive
[2]
  activity, negative = inhibition: -6.03%

## O=c1[nH]c(=O)c2nc3ccccc3nc2[nH]1
[1]
  Potency: inactive

## NC1(C(=O)O)CCc2cc(C(=O)O)ccc21 (stereo unspecified)
[1]
  Potency: inactive

## CN1CCN(c2nc3cc(C(F)(F)F)ccc3n3cccc23)CC1
[1]
  Potency: inactive

## c1ccc2nc(C3=NCCN3)ccc2c1
[1]
  Potency: inactive

## Nc1nc2ccc(Cl)cc2c2nc(-c3ccco3)nn12
[1]
  Potency: inactive
[3]
  Potency: inactive
[6]
  Potency: inactive
[7]
  outcome: inactive

## CN[C@H](CC(=O)O)C(=O)O
[1]
  Potency: inactive
[2]
  activity, negative = inhibition: -14.8%

## COCc1nc2c([nH]1)c(=O)n(C)c(=O)n2CC(C)C
[1]
  Potency: inactive
[2]
  activity, negative = inhibition: -5.87%

## Cc1nc(N=Nc2ccc(S(=O)(=O)O)cc2S(=O)(=O)O)c(COP(=O)(O)O)c(C=O)c1O
[1]
  Potency: inactive
[8]
  Potency: 7.94 µM (active)
[9]
  Potency: inactive
[3]
  Potency: 39.8 µM (active)
[4]
  Potency: 3.98 µM (active)
[2]
  activity, negative = inhibition: -11.6%

## COc1ccc(CCN(C)CCc2ccc(OC)c(OC)c2)cc1OC
[1]
  Potency: inactive
[2]
  activity, negative = inhibition: 3.09%

## CC(C)NC[C@H](O)COc1ccc(CC(N)=O)cc1
[1]
  Potency: inactive
[2]
  activity, negative = inhibition: -2.87%

## COC(=O)C1=C(C)NC(C)=C([N+](=O)[O-])C1c1ccccc1C(F)(F)F (stereo unspecified)
[1]
  Potency: inactive
[2]
  activity, negative = inhibition: -5.36%

## N[C@H](C(=O)O)[C@H](O)C(=O)O
[1]
  Potency: inactive
[2]
  activity, negative = inhibition: -0.47%

## CCCCCCCCCCC(C)(C)C(=O)Nc1c(OC)cc(OC)cc1OC
[1]
  Potency: inactive
[2]
  activity, negative = inhibition: -22.8%

## CCCn1c(=O)c(C)cn2nc(N)nc12
[1]
  Potency: 26.7 µM (active)
[2]
  activity, negative = inhibition: -3980% (active)

## CC(C)NC[C@H](O)COc1cccc2ccccc12
[1]
  Potency: inactive
[2]
  activity, negative = inhibition: -12%

## CC(C)(CO)Cc1cc(C(C)(C)C)c(O)c(C(C)(C)C)c1
[1]
  Potency: inactive
[2]
  activity, negative = inhibition: -8.2%

## c1ccc(C(NCc2cccnc2)(c2ccccc2)c2ccccc2)cc1
[1]
  Potency: inactive
[2]
  activity, negative = inhibition: -13.8%

## O=[N+]([O-])c1cccc2cn[nH]c12
[1]
  Potency: inactive
[2]
  activity, negative = inhibition: -3.93%

## CC(N)(C(=O)O)c1ccc(C(=O)O)cc1 (stereo unspecified)
[1]
  Potency: inactive
[2]
  activity, negative = inhibition: -6.58%

## CC1CNCCN1S(=O)(=O)c1cccc2cnccc12 (stereo unspecified)
[1]
  Potency: inactive
[2]
  activity, negative = inhibition: -12.8%

## COc1ccc(NC(=O)c2ccc(-c3ccc(-c4noc(C)n4)cc3C)cc2)cc1N1CCN(C)CC1
[1]
  Potency: inactive
[2]
  activity, negative = inhibition: -1.51%

## C#CCn1c(=O)c2c(ncn2C)n(C)c1=O
[1]
  Potency: inactive
[2]
  activity, negative = inhibition: -2.26%

## CCCCCCCCCCC/C=C\C(C)(C)/C=C\CCCC(=O)O
[1]
  activity change, negative = inhibition: 13.4% [at 6.83 µM]
[2]
  activity, negative = inhibition: -18.4%

## CC(C)[C@H](NC(=O)OCc1ccccc1)C(=O)N[C@H](C=O)Cc1ccccc1 (Cbz-Val-Phe-aldehyde)
[1]
  Potency: inactive
[2]
  activity, negative = inhibition: 6.73%

## CC(=O)NNC(=O)N1Cc2ccccc2Oc2ccc(Cl)cc21
[1]
  Potency: inactive
[2]
  activity, negative = inhibition: -5.14%

## CC(C)NCC(O)COc1ccc(CC(N)=O)cc1 (stereo unspecified)
[1]
  Potency: inactive
[2]
  activity, negative = inhibition: -1.35%
